# Source: PubChem BioAssay (NCATS)
# Inconclusive results are not listed. A structure can be active in one record and inactive in another. A number with no mark means an inactive call. Activity calls are given as the source filed them. Calls follow the shape of the dose curve; as a rule, active = well fitted inhibition curve with a large enough effect; inconclusive = small, poorly fitted or top-dose-only effect; inactive = flat fitted curve, though single readings scatter.
# Experiment: Drug repurposing screens with cells derived from glioblastoma tumor samples (AID 1345199); also: nearly all actives have a fitted effect of over 40% in size
# Settings: GBM patient neurospheres viability, ATP luminescence, 48 h
# Description: CD133+ cells were isolated from GBM patient biopsies and cultured as neurospheres. Neurospheres from four patients were used to screen the NCATS pharmaceutical collection (NPC) library of approved drugs and bioactive compounds. […] The neurospheres were incubated with drugs for 48 hours in 1536-well format, then assayed with an ATP content cell viability assay. […] These hits were cherry picked to confirm activity in the four original GBM lines screened plus three other slower growing GMB lines (unable to yield enough cells for a full primary screen). Variable activities of the confirmed primary hits in the different GBM patient lines were observed. The patient line 206 responded to the greatest number of compounds and line 923 responded to the least amount of active compounds.
# [1] = at 20 µM (top of the series), tumour line C
# [2] = at 21.2 µM (top of the series), tumour line B
# [3] = at 21.2 µM (top of the series), tumour line D
# [4] = at 45.9 µM (top of the series), tumour line B
# [5] = at 45.9 µM (top of the series), tumour line D
# [6] = at 46.1 µM (top of the series), tumour line C
# [7] = at 46 µM (top of the series), tumour line A
# % is scaled to controls: 0 for no effect and ±100 for the full control effect; potency is read from the fitted curve at half-maximal effect.
compound,measurement,setting,value
CCNC1(c2cccs2)CCCCC1=O (stereo not given),"activity, negative = cell killing",[1],-10.7%
same,"activity, negative = cell killing",[2],2.65%
same,"activity, negative = cell killing",[3],-6.43%
C[C@]12CCC(=O)C=C1C=C[C@@H]1[C@@H]2CC[C@@]2(C)[C@H]1CC[C@@]2(O)CCC(=O)O,"activity, negative = cell killing",[1],15.7%
same,"activity, negative = cell killing",[2],-2.69%
same,"activity, negative = cell killing",[3],-8.65%
CCC1(C)CC(=O)NC(=O)C1,"activity, negative = cell killing",[1],-7.73%
same,"activity, negative = cell killing",[2],-6.36%
same,"activity, negative = cell killing",[3],-5.16%
same,"activity, negative = cell killing","at 21.3 µM (top of the series), tumour line A",-9.96%
C[N+]1([O-])[C@@H]2CC(OC(=O)[C@H](CO)c3ccccc3)C[C@H]1[C@@H]1O[C@@H]12 (stereo not given in full),"activity, negative = cell killing",[1],3.96%
same,"activity, negative = cell killing",[2],5.23%
same,"activity, negative = cell killing",[3],-9%
same,"activity, negative = cell killing",[4],-10.9%
same,"activity, negative = cell killing",[5],-17.4%
same,"activity, negative = cell killing",[6],30.8%
O=C1CCO1,"activity, negative = cell killing",[4],-1.82%
same,"activity, negative = cell killing",[5],6.37%
same,"activity, negative = cell killing",[6],-10.3%
CC(=O)Oc1ccc2c3c1O[C@H]1[C@@H](OC(C)=O)C=C[C@H]4[C@@H](C2)N(C)CC[C@@]341,"activity, negative = cell killing",[4],1.1%
same,"activity, negative = cell killing",[5],-2.21%
same,"activity, negative = cell killing",[6],-13.5%
same,"activity, negative = cell killing","at 99.2 µM (top of the series), tumour line C",-29.8%
same,"activity, negative = cell killing","at 108 µM (top of the series), tumour line B",-14.9%
ClC(Cl)(Cl)Cl,"activity, negative = cell killing",[4],-3.78%
same,"activity, negative = cell killing",[5],4.09%
same,"activity, negative = cell killing",[7],-14.3%
same,"activity, negative = cell killing",[6],-6.14%
CCOC(=O)c1ccccc1C(=O)OCC,"activity, negative = cell killing",[4],-8.14%
same,"activity, negative = cell killing",[5],-11.3%
same,"activity, negative = cell killing",[7],-28.3%
same,"activity, negative = cell killing",[6],0.324%
COc1ccc2c3c1O[C@H]1C(=O)CC[C@H]4[C@@H](C2)N(C)CC[C@]314,"activity, negative = cell killing",[4],-6.83%
same,"activity, negative = cell killing",[5],-23.5%
same,"activity, negative = cell killing",[7],-21.5%
same,"activity, negative = cell killing",[6],-7.26%
O=C1C2CC=CCC2C(=O)N1SC(Cl)(Cl)Cl (stereo not given),"activity, negative = cell killing",[6],-4.36%
same,Potency,tumour line A,7.08 µM (active)
same,Potency,tumour line B,20 µM (active)
same,Potency,tumour line D,11.2 µM (active)
